# Test results from PubChem BioAssay AID1345085 (National Center for Advancing Translational Sciences (NCATS), 2018).
# Records with an inconclusive call do not appear. The source made the active and inactive calls. Calls come from the whole dose curve; as a rule, active = well fitted cell-killing curve with a large enough effect; inconclusive = small, poorly fitted or top-dose-only effect, or effect the other way; inactive = no such curve, though single readings can be large or run the other way. *1 amine or outer side, *2 acyl side, *3 side chain or, on linkers, in order; H or OH if unused. Where a SMILES comes first, the peptide text is derived from it. Bridges are numbered along the chain shown (N, C = ends). Roman numbers before positions name the chains, in order. [ ]: non-standard residue; d: D form. Actinocin(9to1) = Cc1c2oc3c(C)ccc(C(=O)[*:1])c3nc-2c(C(=O)[*:2])c(N)c1=O; NMeV = CN[C@H](C(=O)O)C(C)C; Sar = CNCC(=O)O
# System: PA-1
# Assay: Confirmatory qHTS for gynecologic anti-cancer compounds from libraries of approved drugs and bioactive compounds; note: nearly all actives have a fitted effect of over 55% in size
# Conditions: gynecologic cancer cell panel viability, ATPlite luminescence, 48 h; series mostly up to 57.6 µM
# Method in brief: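 ATP-based luminescent viability (ATPlite) after 48 h drug treatment at 37 °C, 5% CO2, across 57.5 uM–0.977 nM in 1:3 steps. Cells seeded at 1,000 per well 16 h beforehand; IC50 values computed, HEK 293T as selectivity control.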
# Potency is the fitted concentration of half-maximal effect.
row,SMILES,Potency
1,COc1ccc2cc3[n+](cc2c1OC)CCc1cc2c(cc1-3)OCO2,0.968 µM (active)
2,CCc1c2c(nc3ccc(O)cc13)-c1cc3c(c(=O)n1C2)COC(=O)[C@]3(O)CC,0.0769 µM (active)
3,CC(=O)c1cnc2ccc(-c3cc(Cl)c(O)c(Cl)c3)nc2c1NC1CCC(CN(C)C)CC1 (centres undefined),0.222 µM (active)
4,"Cc1c2oc3c(C)ccc(C(=O)N[C@@H]4C(=O)N[C@H](C(C)C)C(=O)N5CCC[C@H]5C(=O)N(C)CC(=O)N(C)[C@@H](C(C)C)C(=O)O[C@@H]4C)c3nc-2c(C(=O)N[C@@H]2C(=O)N[C@H](C(C)C)C(=O)N3CCC[C@H]3C(=O)N(C)CC(=O)N(C)[C@@H](C(C)C)C(=O)O[C@@H]2C)c(N)c1=O (I: T[dV]P[Sar][NMeV] / II: T[dV]P[Sar][NMeV]; ester I:1-I:C, II:1-II:C; linker I:N-II:N via Actinocin(9to1))",0.0968 µM (active)
5,COc1ccc2c(c1OC)C(=O)O[C@@H]2[C@H]1c2c(cc3c(c2OC)OCO3)CCN1C,24.3 µM (active)
6,CC(Oc1cc(-n2cnc3ccc(CN4CCN(C)CC4)cc32)sc1C(N)=O)c1ccccc1C(F)(F)F (centres undefined),2.43 µM (active)
7,COc1cc(C(=O)N2CCC(N3CCN(C)CC3)CC2)ccc1Nc1ncc2c(n1)N(C)c1ccccc1C(=O)N2C,9.68 µM (active)
8,CC(C)(C(=O)NCC(F)(F)C(F)(F)F)C(=O)NC1C(=O)Nc2ccccc2-c2ccccc21 (centres undefined),9.68 µM (active)
9,Cc1ccc(C(=O)Nc2cccc(C(F)(F)F)c2)cc1-c1ccc2nc(NCCN3CCOCC3)ncc2c1,17.2 µM (active)
10,O=C(NOC[C@H](O)CO)c1ccc(F)c(F)c1Nc1ccc(I)cc1F,3.85 µM (active)
11,O=C(NOCC1CC1)c1ccc(F)c(F)c1Nc1ccc(I)cc1Cl,8.63 µM (active)
12,CCc1cccc(CC)c1NC(=O)N1Cc2[nH]nc(NC(=O)c3ccc(N4CCN(C)CC4)cc3)c2C1,2.43 µM (active)
13,COc1cc(Nc2c(C#N)cnc3cc(OCCCN4CCN(C)CC4)c(OC)cc23)c(Cl)cc1Cl,13.7 µM (active)
14,O=C(Nc1cn[nH]c1-c1nc2ccc(CN3CCOCC3)cc2[nH]1)NC1CC1,3.85 µM (active)
15,Cc1ccc(C(=O)Nc2ccc(CN3CCN(C)CC3)c(C(F)(F)F)c2)cc1C#Cc1cnc2cccnn12,6.85 µM (active)
16,O=C(/C=C/c1cccc(S(=O)(=O)Nc2ccccc2)c1)NO,0.595 µM (active)
17,COc1cccc2c1C(=O)c1c(O)c3c(c(O)c1C2=O)C[C@@](O)(C(=O)CO)C[C@@H]3O[C@H]1C[C@H](N)[C@H](O[C@@H]2CCCCO2)[C@H](C)O1,0.685 µM (active)
18,CC(C)C[C@H](NC(=O)[C@H](CCc1ccccc1)NC(=O)CN1CCOCC1)C(=O)N[C@@H](Cc1ccccc1)C(=O)N[C@@H](CC(C)C)C(=O)[C@@]1(C)CO1,2.43 µM (active)
19,CN1CCCC(n2nc(Cc3ccc(Cl)cc3)c3ccccc3c2=O)CC1 (centres undefined),27.3 µM (active)
20,COc1ccc(-c2nc3ccc(C4=NNC(=O)CC4C)cc3[nH]2)cc1 (centres undefined),21.7 µM (active)

row,SMILES,Potency
1,CCN1CCN(Cc2ccc(Nc3ncc(F)c(-c4cc(F)c5nc(C)n(C(C)C)c5c4)n3)nc2)CC1,2.43 µM (active)
2,Cc1nc(NC(=O)N2CCCC2C(N)=O)sc1-c1ccnc(C(C)(C)C(F)(F)F)c1 (centres undefined),27.3 µM (active)
3,Cc1cc(CN2CCN(c3c(Br)cnc4nc(-c5ccc(N6CCN(C)CC6)cc5)[nH]c34)CC2)no1,17.2 µM (active)
4,Cc1cc(C(C)Nc2ccccc2C(=O)O)c2nc(N3CCOCC3)cc(=O)n2c1 (centres undefined),21.7 µM (active)
5,OC[C@H]1O[C@@H](n2cnc3c(=S)nc[nH]c32)[C@H](O)[C@@H]1O,2.73 µM (active)
6,O=C(Nc1cccnc1)N1CCC(Cc2cccc(Oc3ccc(C(F)(F)F)cn3)c2)CC1,6.85 µM (active)
7,OCCNC1CCCc2c1[nH]c1ccc(-c3ccccc3)cc21 (centres undefined),27.3 µM (active)
8,Cc1nc(N)sc1-c1ccnc(Nc2ccc(N3CCOCC3)cc2)n1,4.32 µM (active)
9,Cn1cnc([N+](=O)[O-])c1Sc1ncnc2nc[nH]c12,5.44 µM (active)
10,CCS(=O)(=O)N1CCN(c2ccc(Nc3ncc(C(N)=O)c(NC4CC4)n3)cc2)CC1,3.85 µM (active)
11,N#CC1(c2cccc(C(=O)Nc3cc(Oc4ccc5nc(NC(=O)C6CC6)sc5n4)ccc3F)c2Cl)CC1,8.63 µM (active)
12,CC(C)[C@@H](CS(=O)(=O)C(C)C)N1C(=O)[C@@](C)(CC(=O)O)C[C@H](c2cccc(Cl)c2)[C@H]1c1ccc(Cl)cc1,2.43 µM (active)
13,CCc1nc(C(N)=O)c(Nc2ccc(N3CCC(N4CCN(C)CC4)CC3)c(OC)c2)nc1NC1CCOCC1,1.06 µM (active)
14,Cc1cc(Nc2nc(N[C@@H](C)c3ccc(F)cc3)c(C#N)cc2F)n[nH]1,3.06 µM (active)
15,COc1cc2c(Oc3ccc(-c4cnc(Nc5ccc(F)cc5)n(C)c4=O)cc3F)ccnc2cc1OCCCN1CCOCC1,21.7 µM (active)
16,Cn1c(=O)c(F)c(Nc2ccc(I)cc2F)c2c(=O)n(CC(O)CO)cnc21 (centres undefined),2.17 µM (active)
17,CCOc1cc2ncc(C#N)c(Nc3ccc(F)c(Cl)c3)c2cc1NC(=O)/C=C/CN(C)C,17.2 µM (active)
18,Nc1nccc(Oc2ccc(NC(=O)c3c[nH]cc(-c4ccc(F)cc4)c3=O)cc2F)c1Cl,3.06 µM (active)
19,COc1ccc(-c2cc3nccn3c(Nc3ncccc3C(N)=O)n2)cc1OC,6.11 µM (active)
